Measurements from the supplement of paper PMC6555819.

Experiments:
Assay in all cases: PBM binding z-score (relative to random genomic background probes); higher = stronger binding; sequences stand for … in GC…GCGATTGACAGCGTAGAATGAAGG
[1] = tested on: FXR:RXRa (NR concentration 270 nM, RXRa partner concentration 90 nM)
Summary of the method: (§1)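 Ligand-free nuclear receptor dimers were applied to custom Agilent 4×180K protein-binding microarrays whose double-stranded probes carried direct-repeat seeds, single-nucleotide variants, half-site ablations and random human genomic background sequences in 34-nt variable regions. Incubation lasted 1 h. Binding z-scores were computed against the random background probes from regression-normalized fluorescence.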

[2] = tested on: LXRa:RXRa (NR concentration 270 nM, RXRa partner concentration 90 nM)
Summary of the method: as §1

[3] = tested on: LXRa homodimer (NR concentration 270 nM)
Summary of the method: as §1

[4] = tested on: LXRb:RXRa (NR concentration 270 nM, RXRa partner concentration 90 nM)
Summary of the method: as §1

[5] = tested on: LXRb homodimer (NR concentration 270 nM)
Summary of the method: as §1

[6] = tested on: PPARa:RXRa (NR concentration 270 nM, RXRa partner concentration 90 nM)
Summary of the method: as §1

[7] = tested on: PPARg:RXRa (NR concentration 180 nM, RXRa partner concentration 90 nM)
Summary of the method: as §1

[8] = tested on: PPARg:RXRa 270nM:90nM, anti-RXR (NR concentration 270 nM, RXRa partner concentration 90 nM)
Summary of the method: as §1

[9] = tested on: PPARg:RXRa 30nM:10nM, anti-RXR (NR concentration 30 nM, RXRa partner concentration 10 nM)
Summary of the method: as §1

[10] = tested on: PPARg:RXRa 90nM:30nM, anti-RXR (NR concentration 90 nM, RXRa partner concentration 30 nM)
Summary of the method: as §1

[11] = tested on: PPARg:RXRa DBDmut IVT, anti-RXR (DBD mutation: RXRa K156A/R161A, NR concentration 270 nM, RXRa partner concentration 90 nM)
Summary of the method: as §1

[12] = tested on: PPARg:RXRa IVT, anti-PPARg (NR concentration 270 nM, RXRa partner concentration 90 nM)
Summary of the method: as §1

[13] = tested on: PPARg DBDmut:RXRa IVT, anti-PPARg (DBD mutation: PPARg1 K132A/R137A, NR concentration 270 nM, RXRa partner concentration 90 nM)
Summary of the method: as §1

[14] = tested on: PPARg DBDmut IVT, anti-PPARg (DBD mutation: PPARg1 K132A/R137A, NR concentration 270 nM)
Summary of the method: as §1

[15] = tested on: PPARg homodimer (NR concentration 180 nM)
Summary of the method: as §1

[16] = tested on: PXR:RXRa (NR concentration 270 nM, RXRa partner concentration 90 nM)
Summary of the method: as §1

[17] = tested on: PXR homodimer (NR concentration 270 nM)
Summary of the method: as §1

[18] = tested on: RARa:RXR (NR concentration 270 nM, RXRa partner concentration 90 nM)
Summary of the method: as §1

[19] = tested on: RARa homodimer (NR concentration 270 nM)
Summary of the method: as §1

[20] = tested on: RARb:RXRa (NR concentration 270 nM, RXRa partner concentration 90 nM)
Summary of the method: as §1

Sequence	PBM binding z-score [1]	PBM binding z-score [2]	PBM binding z-score [3]	PBM binding z-score [4]	PBM binding z-score [5]	PBM binding z-score [6]	PBM binding z-score [7]	PBM binding z-score [8]	PBM binding z-score [9]	PBM binding z-score [10]	PBM binding z-score [11]	PBM binding z-score [12]	PBM binding z-score [13]	PBM binding z-score [14]	PBM binding z-score [15]	PBM binding z-score [16]	PBM binding z-score [17]	PBM binding z-score [18]	PBM binding z-score [19]	PBM binding z-score [20]
AGAACTAGGGCAATGAGTTGATAGCACGGGTGGC	-0.0132	-0.254	-0.285	-0.631	-0.61	2.48	4.11	3.2	1.29	2.41	7.38	6.72	1.02	0.615	0.447	0.226	0.366	0.000604	0.238	1.31
CCGACTGGGGCATAAGGTTCCCATAAGCCAGCCC	-0.429	-0.436	-0.915	-0.62	-1.28	0.156	0.836	1.45	-0.116	1.19	1.82	2	-1.14	-1.53	-0.0208	-0.582	-0.205	-0.563	0.262	0.252
CCTAGATGGTCAAGGTCACACACGCTATAGGTAC	4.6	3.62	2.05	3.69	0.665	4.2	3.13	3.56	1.34	2.46	1.66	3.08	1.08	0.88	3.58	4.21	2.09	4.57	2.52	4.29
TGACCAAGGTGAGCTGAGGTCGTTGATCCAACTC	0.866	1.01	-0.752	0.289	-1.36	1.62	0.26	0.767	-0.66	0.279	0.169	1.43	0.123	-1.59	-0.0589	4.67	0.0412	1.84	-0.758	1.69
CCAGACAGGTGAGAAGGTAACTGAGCCTCGATTA	-0.0558	-0.104	-0.12	-0.102	-0.691	0.592	0.397	0.61	-0.11	0.193	0.955	0.477	-0.278	-0.535	0.591	-0.214	0.124	0.14	0.118	0.396
TCTGCTAGGTCAACGATTGTCAGCTAATCTGCTA	2.81	1.94	-0.0951	1.4	-0.279	2.93	2.43	2.93	1.9	2.36	4.14	4.13	0.817	0.395	0.734	1.19	-0.478	1.86	-1.01	4.03
TCGTGTAGATCAGCAGGTTAAGAAAGCTGGCCAA	-0.188	0.0517	-0.312	0.0213	-0.844	0.437	-0.564	0.79	1.98	1.42	1.06	-0.357	-0.818	-0.881	0.306	-0.0142	-0.356	0.167	-0.19	-0.0644
ATCGAAAGGTCGAAGTTGAGTATACCCACCCGAA	4.36	3.82	0.667	3.19	1.03	4.79	3.29	3.96	1.49	3.12	0.0828	1.59	1.1	1	1.31	3.05	0.0112	3.76	0.0634	3.84
CGAACGAGGGCATGAGTTGACAGCAAATGCCGAT	0.601	0.522	-0.133	0.145	-1.11	1.81	1.53	1.54	-0.213	0.897	2.75	2.11	-0.484	-0.439	0.454	0.679	0.0292	0.954	-0.609	2.21
CCAGACAGGTGAGAAGGTGACTCAGCCTCGATTA	0.0148	-0.0121	-0.103	0.201	-0.178	0.868	0.495	0.694	-0.409	0.222	1.19	0.996	0.0696	-0.454	0.821	-0.175	0.603	0.235	0.708	1.02
CGTCCAAGGTCAAAGGTCGGTGAAGAGATGACGG	7.72	5.78	1.27	5.08	0.738	7.01	9.09	7.29	6.65	7.6	3.9	5.09	0.166	-0.0129	2.61	5.91	0.774	7.5	0.478	5.68
ACTATTAGTTGAGTTAGGGCAACCGATACGACGC	-0.00299	-0.201	0.321	-0.189	0.544	-0.0901	0.832	0.293	0.372	0.303	-0.0972	0.498	1.2	0.707	0.995	0.111	0.462	-0.0618	1.3	0.797
AAATGTAGGTTAGCTGGGGTCATTCAGACTAGGC	4.53	5.93	3.17	4.82	0.888	5.67	6.42	5.77	3.31	5.16	7.19	7.11	4.54	3.23	3.17	6.55	4.04	6.04	0.836	3.28
CAAACTAGTTCACCGGAAGGTCAAAGTCCGCATG	4.43	4.89	4.71	4.6	1.66	4.24	1.87	2.85	0.587	1.95	2.4	2.7	0.634	0.566	3.3	5.22	3	5.72	1.73	4.36
GCTAGTTGGTCAGTAAAAGGTCACAGACCGGTCG	3.72	4.57	4.2	4.1	0.607	5.07	3.41	4.95	2.71	4.5	1.25	3.03	-0.272	0.44	3.83	4.92	1.24	6.32	1.97	4.51
CCAGACAGGTGAGAAGGTAAGTCAGCCTCGATTA	0.146	0.152	-0.318	0.215	-0.265	0.66	0.255	0.254	-0.405	-0.0734	0.908	0.37	-1.11	-0.901	0.826	0.0674	0.339	0.396	0.66	0.566
ATCGAAGGGTCGAGGTGAGTATAGAGAAAGGGAA	1.41	1.24	0.0219	1.19	0.389	2.62	1.49	1.28	0.548	0.905	-0.0932	1.19	0.848	0.0579	1.27	1.26	0.308	1.74	1.01	2.51
TCATATAGGGAATACAGGTGAAAGTCGGCATCTA	1.31	1.1	0.252	0.958	0.236	1.92	1.16	2.76	4.44	3.22	3.35	2.3	1.03	1.07	1.14	0.862	0.632	1.2	1.4	0.823
ATACCAAGGTGATCGTGAAGTCGTTGATACTAAC	0.402	0.225	0.0745	0.448	-0.0277	0.429	0.37	0.481	-0.0865	0.2	0.462	1.26	0.643	0.615	0.766	0.468	-0.0567	0.548	0.427	0.582
CCAGACAGGTGAAAGGTAACTAAGTCTGGTACGC	0.301	0.559	-0.431	0.84	-0.415	3.31	5.33	6.03	4.37	6.14	1.58	2.54	-0.18	-0.253	0.909	0.819	0.101	1.81	0.324	1.14
TCTAGTAGATCAACAGGAGGTTAAGAAAGATCGA	0.568	1.07	0.252	0.768	-0.7	1.36	0.296	1.55	2.92	2.01	1.67	0.911	0.0951	-0.146	0.637	0.739	0.18	1.05	0.751	0.445
CAAACTAGGTTAAAGGTCAAAGTCGAGCCAACCA	6.87	6.3	5.27	6	2.67	7.07	13.2	11	14.1	13.4	7.78	8.2	3.63	3.37	5.35	6.11	1.51	7.9	3.41	4.76
AGAACGAGTGCAATGAGTTGATAGCACGGGTGGC	-0.597	-0.443	-0.783	-0.585	-1.04	-0.17	0.712	-0.327	-0.239	-0.508	-0.425	-0.173	-0.0779	-0.15	-0.623	1.9	7.51	-0.248	-1.04	0.212
TAGCTTAGGTCATTGGGCCAGTATAGTACGCATC	4.59	4.02	1.12	2.62	0.994	4.09	2.96	3.44	1	2.18	2.21	3.15	0.561	0.108	1.34	1.97	0.132	2.53	0.063	3.72
GCTAGCAGGCCATTTGGGACACTCAATGACGGGC	-0.491	-0.668	-0.545	-1.16	-1.04	-0.523	0.681	-0.463	-0.719	-0.835	0.822	0.411	-0.432	-0.76	-1.04	-0.714	-0.736	-0.559	-0.547	-0.00778
CCGACTGGGGCAGAAAGGTTTCCATACCATCCGG	-0.743	-0.804	-0.629	-1.01	-1.31	-0.642	0.629	0.229	-0.72	-0.258	1.64	0.908	-1.84	-1.79	-0.677	-0.755	-0.948	-0.82	-1.09	0.352
CCTTACGTGTCACTCCAGGTTATAGCATCGGAGT	1.96	5.55	2.04	1.89	1.05	0.862	0.466	0.288	-0.302	-0.0102	1.84	1.44	0.74	0.788	1.64	1.44	0.593	0.864	1.76	1.16
CATACAGGGTCAGCTAGGCCAGAGAAGGGACGGC	4.68	2.97	-0.0685	2.27	0.339	4.4	3.38	3.06	0.62	1.82	1.21	2.58	0.932	-0.117	1.9	2.24	0.0894	3.29	0.36	4.16
AGAATGAGGTTACCTAAGATCAGGGAAACGCTTG	1.57	6.42	-0.328	3.4	-0.272	3.36	2.39	2.16	0.68	1.55	2.92	2.93	1.22	0.151	1.06	1.67	0.241	2.62	-0.231	1.95
